As usually defined, the inhibition is the relative decrease from the control value, in per cent.

In test [1] the target is T1, Tyrosine-protein kinase ITK/TSK (Homo sapiens) (UniProt Q08881).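 Also: values are mean percent inhibition of ITK from the GSK PKIS screen.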
T1 sequence (whole entry): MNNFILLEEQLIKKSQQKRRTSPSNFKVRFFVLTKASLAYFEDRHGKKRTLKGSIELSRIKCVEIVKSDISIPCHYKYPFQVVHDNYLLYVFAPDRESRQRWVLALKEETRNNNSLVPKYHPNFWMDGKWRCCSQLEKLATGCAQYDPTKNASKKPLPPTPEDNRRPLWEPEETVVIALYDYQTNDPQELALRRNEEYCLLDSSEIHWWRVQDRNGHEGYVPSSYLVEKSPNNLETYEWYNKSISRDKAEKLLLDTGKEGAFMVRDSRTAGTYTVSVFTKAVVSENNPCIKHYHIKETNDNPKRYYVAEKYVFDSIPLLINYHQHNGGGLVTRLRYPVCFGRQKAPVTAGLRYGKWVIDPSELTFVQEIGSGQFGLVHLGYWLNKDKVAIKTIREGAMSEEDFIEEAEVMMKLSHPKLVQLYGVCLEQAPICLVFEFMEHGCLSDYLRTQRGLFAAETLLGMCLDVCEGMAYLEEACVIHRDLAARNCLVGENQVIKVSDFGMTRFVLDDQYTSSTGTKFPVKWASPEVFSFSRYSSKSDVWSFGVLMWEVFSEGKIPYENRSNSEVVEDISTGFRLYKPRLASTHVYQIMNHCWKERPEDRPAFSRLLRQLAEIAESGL
As to conditions: at 1 µM.

In test [2] the target is Tyrosine-protein kinase JAK1 (Homo sapiens) (UniProt P23458). As to conditions: at 0.1 µM.
Test [3] shares this target. As to conditions: at 1 µM.
The target of test [4] is Tyrosine-protein kinase JAK2 (Homo sapiens) (UniProt O60674). Particulars: at 0.1 µM.
Test [5] shares this target. Particulars: at 1 µM.
In test [6] the target is T2, Tyrosine-protein kinase JAK3 (Homo sapiens) (UniProt P52333).
T2 sequence (whole entry): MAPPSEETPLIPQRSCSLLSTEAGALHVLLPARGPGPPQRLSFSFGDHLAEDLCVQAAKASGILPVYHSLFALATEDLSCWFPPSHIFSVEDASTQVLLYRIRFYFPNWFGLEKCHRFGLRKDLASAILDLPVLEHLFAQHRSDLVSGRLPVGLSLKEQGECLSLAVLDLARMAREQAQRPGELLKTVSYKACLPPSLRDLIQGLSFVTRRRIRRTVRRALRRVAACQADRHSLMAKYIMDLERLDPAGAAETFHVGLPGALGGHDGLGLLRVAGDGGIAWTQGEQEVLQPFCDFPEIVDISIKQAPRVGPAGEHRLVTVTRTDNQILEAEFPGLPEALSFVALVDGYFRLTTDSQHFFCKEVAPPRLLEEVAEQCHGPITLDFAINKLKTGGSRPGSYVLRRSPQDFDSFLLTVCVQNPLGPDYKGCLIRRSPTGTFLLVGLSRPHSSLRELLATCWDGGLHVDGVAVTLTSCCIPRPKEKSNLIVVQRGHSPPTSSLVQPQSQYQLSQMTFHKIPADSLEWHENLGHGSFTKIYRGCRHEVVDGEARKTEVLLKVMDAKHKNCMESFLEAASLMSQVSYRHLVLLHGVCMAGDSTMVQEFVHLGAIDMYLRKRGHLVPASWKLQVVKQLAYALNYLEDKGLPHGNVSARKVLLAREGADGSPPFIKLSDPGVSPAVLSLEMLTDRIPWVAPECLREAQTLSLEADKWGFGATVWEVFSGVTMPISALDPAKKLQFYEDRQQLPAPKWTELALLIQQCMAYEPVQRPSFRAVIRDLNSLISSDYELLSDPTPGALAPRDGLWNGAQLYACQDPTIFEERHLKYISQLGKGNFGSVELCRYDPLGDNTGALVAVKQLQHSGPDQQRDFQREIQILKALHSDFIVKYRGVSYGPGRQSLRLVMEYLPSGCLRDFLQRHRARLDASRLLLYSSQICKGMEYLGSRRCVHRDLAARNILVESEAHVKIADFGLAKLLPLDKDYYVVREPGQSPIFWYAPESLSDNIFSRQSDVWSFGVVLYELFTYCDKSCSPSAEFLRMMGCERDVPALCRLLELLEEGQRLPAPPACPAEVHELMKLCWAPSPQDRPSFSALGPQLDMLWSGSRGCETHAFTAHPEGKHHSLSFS
Particulars: at 0.1 µM.

Test [7] addresses T2, Tyrosine-protein kinase JAK3 (Homo sapiens). As to conditions: at 1 µM.
The target in test [8] is Vascular endothelial growth factor receptor 2 (Homo sapiens) (UniProt P35968). Particulars: at 0.1 µM.
Test [9] shares this target. As to conditions: at 1 µM.
The target of test [10] is Mast/stem cell growth factor receptor Kit (Homo sapiens) (UniProt P10721). As to conditions: at 0.1 µM.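 Also: values are mean inhibition of KIT, from the GSK PKIS dataset.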
Sequence of Mast/stem cell growth factor receptor Kit (Homo sapiens) (P10721 whole entry): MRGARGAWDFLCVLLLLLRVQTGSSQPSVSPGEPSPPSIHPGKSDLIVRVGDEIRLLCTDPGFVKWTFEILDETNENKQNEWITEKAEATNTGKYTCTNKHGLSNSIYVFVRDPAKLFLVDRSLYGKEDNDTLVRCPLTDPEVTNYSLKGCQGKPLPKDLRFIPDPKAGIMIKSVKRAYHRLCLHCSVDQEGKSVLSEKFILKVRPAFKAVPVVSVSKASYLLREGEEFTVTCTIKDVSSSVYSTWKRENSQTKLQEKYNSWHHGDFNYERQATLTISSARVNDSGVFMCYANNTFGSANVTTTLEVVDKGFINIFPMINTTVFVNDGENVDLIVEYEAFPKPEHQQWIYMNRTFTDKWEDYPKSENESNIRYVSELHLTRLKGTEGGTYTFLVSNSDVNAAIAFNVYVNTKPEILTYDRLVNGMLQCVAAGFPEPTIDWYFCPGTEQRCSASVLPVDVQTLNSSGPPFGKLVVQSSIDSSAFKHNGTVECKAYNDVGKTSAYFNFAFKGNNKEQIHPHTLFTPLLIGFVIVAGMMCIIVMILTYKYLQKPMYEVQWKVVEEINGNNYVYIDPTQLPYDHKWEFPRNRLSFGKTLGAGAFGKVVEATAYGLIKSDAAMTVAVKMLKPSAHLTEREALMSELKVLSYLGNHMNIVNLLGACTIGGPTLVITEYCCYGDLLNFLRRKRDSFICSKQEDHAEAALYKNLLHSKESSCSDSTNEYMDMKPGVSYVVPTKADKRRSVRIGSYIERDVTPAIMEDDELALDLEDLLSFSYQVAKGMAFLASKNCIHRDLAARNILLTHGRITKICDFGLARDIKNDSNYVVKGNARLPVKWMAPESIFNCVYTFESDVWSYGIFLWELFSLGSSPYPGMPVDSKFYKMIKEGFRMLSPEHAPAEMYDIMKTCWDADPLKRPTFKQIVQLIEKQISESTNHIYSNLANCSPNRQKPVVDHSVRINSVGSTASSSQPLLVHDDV

Sequence of Tyrosine-protein kinase JAK2 (Homo sapiens) (O60674 whole entry): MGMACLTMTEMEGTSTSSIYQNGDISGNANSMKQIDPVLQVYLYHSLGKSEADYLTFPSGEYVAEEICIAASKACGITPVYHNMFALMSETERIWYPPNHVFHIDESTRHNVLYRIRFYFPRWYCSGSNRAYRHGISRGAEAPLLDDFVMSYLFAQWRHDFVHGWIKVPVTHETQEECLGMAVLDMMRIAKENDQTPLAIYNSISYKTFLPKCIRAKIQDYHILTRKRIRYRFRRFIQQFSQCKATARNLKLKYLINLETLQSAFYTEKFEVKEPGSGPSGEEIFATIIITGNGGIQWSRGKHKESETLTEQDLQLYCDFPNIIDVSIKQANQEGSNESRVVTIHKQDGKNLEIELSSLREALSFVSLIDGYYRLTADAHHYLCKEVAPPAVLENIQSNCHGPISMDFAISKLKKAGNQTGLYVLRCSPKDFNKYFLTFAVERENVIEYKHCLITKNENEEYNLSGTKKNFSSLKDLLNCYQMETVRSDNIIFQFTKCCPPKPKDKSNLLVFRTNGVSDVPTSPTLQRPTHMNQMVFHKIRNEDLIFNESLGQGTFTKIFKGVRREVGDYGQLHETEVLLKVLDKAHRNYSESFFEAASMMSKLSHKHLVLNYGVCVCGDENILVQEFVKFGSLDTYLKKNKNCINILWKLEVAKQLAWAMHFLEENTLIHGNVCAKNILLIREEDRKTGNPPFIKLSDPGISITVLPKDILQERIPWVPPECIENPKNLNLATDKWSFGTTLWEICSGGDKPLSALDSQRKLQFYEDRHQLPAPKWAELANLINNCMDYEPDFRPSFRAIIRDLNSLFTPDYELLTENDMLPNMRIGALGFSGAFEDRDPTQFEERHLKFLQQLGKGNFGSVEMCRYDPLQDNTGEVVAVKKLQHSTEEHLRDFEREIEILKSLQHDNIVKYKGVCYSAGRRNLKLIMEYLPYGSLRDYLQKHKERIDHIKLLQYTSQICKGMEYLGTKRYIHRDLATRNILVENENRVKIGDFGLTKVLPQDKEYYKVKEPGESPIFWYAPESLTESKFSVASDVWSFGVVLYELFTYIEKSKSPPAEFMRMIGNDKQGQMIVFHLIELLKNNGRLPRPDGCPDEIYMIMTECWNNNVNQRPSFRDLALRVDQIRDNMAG
Sequence of Vascular endothelial growth factor receptor 2 (Homo sapiens) (P35968 whole entry): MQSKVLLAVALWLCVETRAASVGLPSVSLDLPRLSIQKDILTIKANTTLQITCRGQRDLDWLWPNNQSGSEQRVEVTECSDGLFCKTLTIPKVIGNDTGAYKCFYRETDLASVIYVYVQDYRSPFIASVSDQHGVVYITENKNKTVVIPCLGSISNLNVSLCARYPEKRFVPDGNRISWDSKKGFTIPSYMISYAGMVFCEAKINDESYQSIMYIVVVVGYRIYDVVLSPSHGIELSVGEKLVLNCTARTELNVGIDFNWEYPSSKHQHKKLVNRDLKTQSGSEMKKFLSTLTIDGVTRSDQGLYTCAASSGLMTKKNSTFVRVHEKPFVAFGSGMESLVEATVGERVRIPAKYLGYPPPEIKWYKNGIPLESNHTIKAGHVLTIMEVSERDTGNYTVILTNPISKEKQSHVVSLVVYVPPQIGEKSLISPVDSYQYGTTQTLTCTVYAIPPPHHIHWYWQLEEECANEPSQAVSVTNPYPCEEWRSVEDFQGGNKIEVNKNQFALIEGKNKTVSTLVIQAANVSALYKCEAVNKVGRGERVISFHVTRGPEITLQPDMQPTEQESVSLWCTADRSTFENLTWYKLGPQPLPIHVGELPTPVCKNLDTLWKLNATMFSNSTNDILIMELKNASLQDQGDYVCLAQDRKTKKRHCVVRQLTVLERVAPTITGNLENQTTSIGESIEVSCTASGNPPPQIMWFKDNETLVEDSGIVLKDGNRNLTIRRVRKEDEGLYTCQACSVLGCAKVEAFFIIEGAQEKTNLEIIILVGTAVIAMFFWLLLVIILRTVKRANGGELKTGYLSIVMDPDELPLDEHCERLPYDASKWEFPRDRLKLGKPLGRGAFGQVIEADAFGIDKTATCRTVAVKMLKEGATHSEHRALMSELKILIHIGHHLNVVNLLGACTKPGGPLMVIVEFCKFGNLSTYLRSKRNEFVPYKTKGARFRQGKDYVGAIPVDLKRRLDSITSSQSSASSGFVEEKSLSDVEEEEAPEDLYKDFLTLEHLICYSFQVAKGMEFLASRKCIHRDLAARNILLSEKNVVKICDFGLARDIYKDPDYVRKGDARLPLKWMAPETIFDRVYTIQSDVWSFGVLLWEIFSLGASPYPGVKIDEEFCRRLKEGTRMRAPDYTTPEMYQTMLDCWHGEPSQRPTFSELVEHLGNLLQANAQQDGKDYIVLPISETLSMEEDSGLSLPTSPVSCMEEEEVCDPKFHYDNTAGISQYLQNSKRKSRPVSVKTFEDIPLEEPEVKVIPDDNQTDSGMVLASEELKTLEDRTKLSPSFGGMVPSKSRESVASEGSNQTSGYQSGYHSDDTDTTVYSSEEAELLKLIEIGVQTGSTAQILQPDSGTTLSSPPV
Sequence of Tyrosine-protein kinase JAK1 (Homo sapiens) (P23458 whole entry): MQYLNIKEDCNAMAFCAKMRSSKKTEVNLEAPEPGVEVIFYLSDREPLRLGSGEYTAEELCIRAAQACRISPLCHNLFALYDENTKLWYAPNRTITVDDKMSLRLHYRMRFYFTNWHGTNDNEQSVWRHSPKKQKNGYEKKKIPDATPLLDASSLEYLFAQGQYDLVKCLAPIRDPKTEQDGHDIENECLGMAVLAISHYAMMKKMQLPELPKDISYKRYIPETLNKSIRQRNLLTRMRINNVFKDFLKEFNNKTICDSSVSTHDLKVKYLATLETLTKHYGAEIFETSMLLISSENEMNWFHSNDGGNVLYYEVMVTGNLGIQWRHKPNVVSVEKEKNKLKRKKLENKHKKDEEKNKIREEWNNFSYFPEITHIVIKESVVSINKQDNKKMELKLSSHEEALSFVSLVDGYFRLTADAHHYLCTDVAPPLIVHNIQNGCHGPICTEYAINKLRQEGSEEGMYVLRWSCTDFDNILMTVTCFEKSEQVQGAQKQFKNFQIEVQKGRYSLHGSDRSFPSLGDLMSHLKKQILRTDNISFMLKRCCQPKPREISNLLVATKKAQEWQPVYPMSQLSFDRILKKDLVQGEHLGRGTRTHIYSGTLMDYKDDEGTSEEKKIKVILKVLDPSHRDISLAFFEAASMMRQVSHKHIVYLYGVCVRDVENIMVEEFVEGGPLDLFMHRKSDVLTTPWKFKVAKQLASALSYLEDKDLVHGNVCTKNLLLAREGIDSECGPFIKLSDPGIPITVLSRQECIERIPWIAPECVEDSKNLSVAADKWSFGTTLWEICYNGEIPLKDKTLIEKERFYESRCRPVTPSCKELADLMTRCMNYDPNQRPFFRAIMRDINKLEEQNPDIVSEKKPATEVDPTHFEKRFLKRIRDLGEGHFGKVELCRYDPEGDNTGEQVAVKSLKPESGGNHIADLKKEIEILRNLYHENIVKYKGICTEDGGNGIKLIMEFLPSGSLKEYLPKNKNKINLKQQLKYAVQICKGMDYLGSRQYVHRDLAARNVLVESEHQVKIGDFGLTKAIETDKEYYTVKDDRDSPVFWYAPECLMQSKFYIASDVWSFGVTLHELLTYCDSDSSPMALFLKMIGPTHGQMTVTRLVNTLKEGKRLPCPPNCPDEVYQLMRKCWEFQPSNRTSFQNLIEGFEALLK

Consider `CCc1nccc2c1nc(-c1nonc1N)n2CC`, for which the inhibition was 1.25% in test [1]; 0.52% in test [2]; -2.63% in test [3]; 3.71% in [4]; 2.91% in test [5]; 0% in [6]. The inhibition in test [7] is 0.61%; in test [8] it was 5.64%; in [9], 17.7%; in test [10], 0.21%.
As to `CCN(CC)Cc1ccc(Nc2nccc(-c3cnn4ncccc34)n2)cc1`, the inhibition was -0.21% in [1]; 4.71% in test [2]; 4.83% in [3]; 6.24% in test [4]; 20.9% in [5]; -3.13% in test [6]. Further, the inhibition stood at 14.2% in test [7], 7.19% in [8], 39.1% in test [9] and 64.8% in [10].
In the case of `COc1cc(C)c(N(C)C(=O)CN(C)C)cc1Nc1nc(Nc2cccc(F)c2C(N)=O)c2cc[nH]c2n1`, the inhibition was -1.94% in test [1]; 3.43% in test [2]; -5.28% in [3]; 0.96% in test [4]; 1.71% in test [5]; -3.43% in test [6]. For the same molecule, the inhibition in test [7] is -3.47%; in test [8] it was 1.87%; in test [9], 1.78%; in test [10], 0.03%.
`C[C@@H](Oc1cc(-n2cnc3ccc(OCC4CCN(C)CC4)cc32)sc1C(N)=O)c1ccccc1Cl`: the inhibition in test [1] was 3.2%; in test [2], 8.98%; in test [3], 6.05%; in [4], 1.61%; in test [5] it was 2.26%; in test [6], -1.46%. Moreover, the inhibition in [7] was determined as 29.3%; in test [8] it was 7.07%; in [9] it was 36.4%; in test [10] it was 5.23%.
Turning to `CCS(=O)(=O)c1ccc(OC)c(Nc2ncc(-c3cccc(-c4ccccc4F)c3)o2)c1`, the inhibition is 2.37% in test [1]; -2.17% in test [2]; 1.93% in test [3]; 0.19% in test [4]; 2.27% in test [5]; 1.2% in test [6]. Besides, the inhibition in [7] worked out at 13.9%; in test [8], 66.9%; in test [9] it was 89.5%; in test [10] it was 53.7%.
As for `COc1cc(Nc2ncc3c(C)nc(-c4cccc(C(F)(F)F)c4)n3n2)cc(OC)c1OC`, the inhibition is 13.5% in test [1]; 3.02% in test [2]; 8.95% in test [3]; 1.27% in [4]; 11.1% in [5]; -0.52% in test [6]. The inhibition turned out to be 4.91% in test [7], 4.26% in test [8], 8.61% in test [9] and 11.1% in test [10].
Consider `COc1cc(Nc2ncc(-c3ccccc3)o2)cc(OC)c1OC`, for which the inhibition in [1] was 2.92%; in [2], -8.6%; in test [3] it was -0.54%; in test [4], -0.76%; in test [5] it was 5.24%; in test [6] it was -0.1%. Further, the inhibition in [7] stood at 12.7%; in test [8] it was 7.23%; in [9], 48%; in [10] it was 85.4%.
On to `COc1cccc(-n2cnc3c(N/N=C/c4ccncc4)ncnc32)c1`, for which the inhibition was -1.27% in test [1]; 4.44% in test [2]; 16.3% in test [3]; 0.27% in [4]; 0.37% in test [5]; -2.48% in test [6]. For the same molecule, the inhibition in test [7] was -2.19%; in test [8], -0.11%; in [9] it was 11.2%; in test [10], 33.4%.
On to `CCc1ccc(Oc2nccc(-c3c(-c4ccc(F)cc4)ncn3C3CCNCC3)n2)cc1`, for which the inhibition in test [1] was 2.38%; in test [2], 4.16%; in test [3], 4.5%; in test [4], 1.64%; in test [5], 2.94%; in test [6], -1.25%. Besides, the inhibition in test [7] was -0.22%; in test [8], 5.19%; in test [9], 13.5%; in test [10] it was 4.71%.
`Cc1ccc(NC(=O)c2ccoc2)cc1-c1ccc(C(=O)NCC2CC2)cc1`: the inhibition is 1.05% in [1]; 1% in [2]; 2.95% in test [3]; 0% in [4]; -1.25% in [5]; -1.84% in [6]. The inhibition in test [7] was -0.47%; in [8], 15.3%; in [9], 62%; in test [10], 1.57%.
As to `COc1cc(N2CCN(C(C)C)CC2)ccc1Nc1nc(Nc2ccc(F)cc2C(=O)NC[C@@H](O)CO)c2cc[nH]c2n1`, the inhibition in [1] was -1.4%; in [2], 3.78%; in test [3], 12.3%; in test [4] it was 0.29%; in test [5], 1.56%; in test [6] it was -5.03%. Moreover, the inhibition in [7] was -8.11%; in [8] it was 5.49%; in [9], 8.49%; in [10], 4.46%.
As to `O=C1Nc2ccc(I)cc2C1=Cc1cc(Br)c(O)c(Br)c1`, the inhibition was 1.44% in test [1]; 1.44% in [2]; 2.67% in test [3]; 2.54% in test [4]; 3% in test [5]; -0.81% in [6]. In addition, the inhibition in test [7] is -3.69%; in test [8], 5.81%; in test [9] it was 9.7%; in test [10], 5.45%.
`Cc1nnc(-c2ccc(C)c(-c3ccc(C(=O)NCc4ccc(Cl)cc4)cc3)c2)o1`: the inhibition is -2.86% in test [1]; 4.61% in [2]; 16.9% in test [3]; 1.06% in test [4]; 1.06% in test [5]; -4.26% in [6]. Also, the inhibition in test [7] was -4.85%; in test [8], 4.61%; in test [9], 5.62%; in test [10] it was 4.95%.
Take `Fc1ccc(-c2ncn(C3CCNCC3)c2-c2ccnc(Oc3ccc4c(c3)OCO4)n2)cc1`: the inhibition is 3.21% in test [1]; 3.3% in [2]; 4.29% in [3]; 0.42% in test [4]; 1.47% in [5]; -2.3% in test [6]. Also, the inhibition in [7] is -2.01%; in [8] it was 9.3%; in test [9], 12.5%; in [10] it was 7.99%.
As to `O=C(Nc1n[nH]c2nc(-c3ccco3)ccc12)C1CC1`, the inhibition is 2.43% in test [1]; -0.37% in test [2]; -0.27% in [3]; 0.87% in test [4]; 2.09% in [5]; 0.01% in test [6]. The inhibition in test [7] is 2.11%; in test [8] it was 7.28%; in [9], 14%; in test [10] it was 3.39%.
For the molecule `C[C@@H](Oc1cc(-n2cnc3ccc(OC4CCN(C)CC4)cc32)sc1C(N)=O)c1ccccc1Cl`, the inhibition is -1.75% in test [1]; 0.47% in [2]; -0.07% in test [3]; 4.66% in test [4]; 2.46% in test [5]; -5.38% in [6]. Besides, the inhibition in test [7] was found to be 13.5%; in [8] it was 9.62%; in test [9] it was 40.3%; in test [10] it was 5.05%.
Turning to `CS(=O)(=O)CCNCc1ccc(-c2ccc3ncnc(Nc4ccc(OCc5ccccc5)c(Br)c4)c3c2)o1`, the inhibition in test [1] is -2.69%; in test [2] it was 3.52%; in test [3] it was 3.08%; in test [4], 1.19%; in [5], -1.02%; in [6], -5.54%. Besides, the inhibition in test [7] was -5.98%; in test [8], 10.1%; in test [9] it was 11.1%; in [10], 3.38%.

(Values after ChEMBL document CHEMBL1961873, “Compounds: GSK PKIS; Assays: Nanosyn kinase panel” (2012).)
